Structures can show the parent of a compound that is named as a salt.
Columns and labels:
[1] = tested on: Staphylococcus aureus MW2 delta-mecA (mecA-); test: normalized GFP fluorescence (growth of mecA- strain) (fraction of control range); higher = more growth of mecA- strain; settings: compound concentration: 150 uM; cefoxitin: subinhibitory; fluorescent label: GFP
How it was run: (§1)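 Single-replicate 1536-well plates carried 150 μM compound (1.5% DMSO), onto which 5 µL/well of a 1:1 mix of pre-induced S. aureus MW2 cells was dispensed: gene-carrying cells tagged with DsRed and deletion cells tagged with GFP, in LB with a subinhibitory antibiotic dose set daily. Incubation ran 20 h at 37 °C, 90% humidity, unshaken, followed by DsRed (540/590) and GFP (485/520) reads. Per-plate scaling of each channel used single-strain control medians, and plates with high untreated ratios and rows with DsRed/GFP >10 were excluded.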

[2] = tested on: Staphylococcus aureus MW2 (mecA+); test: normalized DsRed fluorescence (growth of mecA+ strain) (fraction of control range); higher = more growth of mecA+ strain; settings: compound concentration: 150 uM; cefoxitin: subinhibitory; fluorescent label: DsRed
How it was run: as §1

Row | SMILES | normalized GFP fluorescence [1] | normalized DsRed fluorescence [2]
1 | c1cnc2cc3c(cc2n1)[C@@H]1CNC[C@H]3C1 [Varenicline tartrate] | 0.504 | 0.508
2 | O=c1oc2cc(O)ccc2s1 [Tioxolone] | 0.428 | 0.731
3 | CNC(=O)CN(CCN(CCN(CC(=O)O)CC(=O)NC)CC(=O)O)CC(=O)O.O.[Gd] [Gadodiamide (Omniscan)] | 0.443 | 0.566
4 | C[C@H]1[C@H](OC(=O)CCC(=O)O)O[C@@H]2O[C@@]3(C)CC[C@H]4[C@H](C)CC[C@@H]1[C@@]24OO3 | 0.737 | 0.712
5 | NS(=O)(=O)c1cc2c(cc1C(F)(F)F)NC(Cc1ccccc1)NS2(=O)=O (configuration not stated) | 0.428 | 0.653
6 | O=C(O)c1cccnc1 [Niacin (Nicotinic acid)] | 0.536 | 0.614
7 | O=C(CCBr)N1CCN(C(=O)CCBr)CC1 | 0.631 | 0.794
8 | CCCc1cc(=O)[nH]c(=S)[nH]1 | 0.668 | 0.582
9 | COc1cc2c(cc1OC)C(=O)C(CC1CCN(Cc3ccccc3)CC1)C2 (configuration not stated) | 0.341 | 0.564
10 | CC(=O)OCC(=O)[C@@]1(O)CC[C@H]2[C@@H]3CCC4=CC(=O)CC[C@]4(C)[C@H]3[C@@H](O)C[C@@]21C | 0.58 | 0.595
11 | CC(CCc1ccccc1)NCC(O)c1ccc(O)c(C(N)=O)c1 (configuration not stated) | 0.745 | 0.7
12 | NC(=O)c1cccnc1 [Nicotinamide (Niacinamide)] | 0.478 | 0.458
13 | CC(C)C(=O)Oc1ccc(CO)cc1[C@H](CCN(C(C)C)C(C)C)c1ccccc1 [Fesoterodine fumarate (Toviaz)] | 0.00662 | 1.38
14 | Cc1cc(-c2ccccc2)nnc1NCCN1CCOCC1 | 0.44 | 0.611
15 | COC(=O)N[C@H](C(=O)N1CCC[C@H]1c1ncc(-c2ccc(-c3ccc(-c4cnc([C@@H]5CCCN5C(=O)[C@@H](NC(=O)OC)C(C)C)[nH]4)cc3)cc2)[nH]1)C(C)C | 0.242 | 0.788
16 | CCCCNC(=O)NS(=O)(=O)c1ccc(C)cc1 | 0.18 | 0.588
17 | CCCC(CCC)C(=O)O [Valproic acid sodium salt (Sodium valproate)] | 0.506 | 0.638
18 | CC(=O)O[C@]1(C(C)=O)CC[C@H]2[C@@H]3C[C@H](C)C4=CC(=O)CC[C@]4(C)[C@H]3CC[C@@]21C | 0.145 | 0.759

Row | SMILES | normalized GFP fluorescence [1] | normalized DsRed fluorescence [2]
19 | CN1CCN(CC(=O)N2c3ccccc3C(=O)Nc3cccnc32)CC1 | 0.28 | 0.759
20 | Nc1ccc(C(=O)NCC(=O)O)cc1 | 0.297 | 0.671
21 | Clc1cccc(Cl)c1NC1=NCCN1 | 0.205 | 0.663
22 | CCC(=O)O[C@@H](O[P@](=O)(CCCCc1ccccc1)CC(=O)N1C[C@H](C2CCCCC2)C[C@H]1C(=O)O)C(C)C [Fosinopril sodium (Monopril)] | 0.0781 | 0.378
23 | COc1ccccc1OCCNCC(O)COc1cccc2[nH]c3ccccc3c12 (configuration not stated) | 0.0386 | 1.17
24 | CC(C)NCC(O)c1ccc(NS(C)(=O)=O)cc1 (configuration not stated) | 0.417 | 0.703
25 | N[C@@H](CC(=O)N1CCn2c(nnc2C(F)(F)F)C1)Cc1cc(F)c(F)cc1F | 0.306 | 0.577
26 | CN1CCC(=C2c3ccccc3CCc3cccnc32)CC1 | 0.396 | 0.798
27 | CCCCOc1cc(C(=O)NCCN(CC)CC)c2ccccc2n1 [Dibucaine (Cinchocaine) HCl] | 0.265 | 0.835
28 | Clc1ccc2c(c1)C(N1CCNCC1)=Nc1ccccc1O2 | 0.114 | 1.74
29 | CN(C)CC[C@@H](c1ccc(Cl)cc1)c1ccccn1 | 0.307 | 0.588
30 | C#C[C@]1(O)CC[C@H]2[C@@H]3CCC4=Cc5oncc5C[C@]4(C)[C@H]3CC[C@@]21C | 0.414 | 0.779
31 | Cc1onc(-c2ccccc2)c1-c1ccc(S(N)(=O)=O)cc1 [Valdecoxib] | 0.291 | 0.573
32 | CCOC(=O)C1=C[C@@H](OC(CC)CC)[C@H](NC(C)=O)[C@@H](N)C1 | 0.257 | 0.588
33 | O=c1[nH]cnc2c1ncn2[C@@H]1O[C@H](CO)[C@@H](O)[C@H]1O [Inosine] | 0.197 | 0.97
34 | CC(C(=O)O)c1ccc(N2Cc3ccccc3C2=O)cc1 (configuration not stated) | 0.227 | 0.501
35 | CCN(CC)C(=O)/C(C#N)=C/c1cc(O)c(O)c([N+](=O)[O-])c1 [Entacapone] | 0.111 | 1.35
36 | CC(=O)O[C@H]1CC[C@@]2(C)C(=CC[C@@H]3[C@@H]2CC[C@]2(C)C(c4cccnc4)=CC[C@@H]32)C1 [Abiraterone Acetate (CB7630)] | 0.278 | 0.65

Reference: the supplement of paper PMC7695840
